Source: PubChem (National Center for Advancing Translational Sciences (NCATS))
RORg inh: blocks mouse ROR gamma transcriptional activity. P51450. Drosophila S2 Gal4-RORgamma UAS-luciferase reporter, 20 h. Potency, µM (series often up to 53.6 µM), for the others: at the top dose activity change, negative = inhibition, most hits filed as inhibitors. 310,000 tested, 5.4% active; note: % is set by controls: 0 for no effect and ±100 for the full control effect; nearly all actives have a fitted effect of over 60% in size
Target sequence (P51450 whole entry, looked up, the tested form may be a part): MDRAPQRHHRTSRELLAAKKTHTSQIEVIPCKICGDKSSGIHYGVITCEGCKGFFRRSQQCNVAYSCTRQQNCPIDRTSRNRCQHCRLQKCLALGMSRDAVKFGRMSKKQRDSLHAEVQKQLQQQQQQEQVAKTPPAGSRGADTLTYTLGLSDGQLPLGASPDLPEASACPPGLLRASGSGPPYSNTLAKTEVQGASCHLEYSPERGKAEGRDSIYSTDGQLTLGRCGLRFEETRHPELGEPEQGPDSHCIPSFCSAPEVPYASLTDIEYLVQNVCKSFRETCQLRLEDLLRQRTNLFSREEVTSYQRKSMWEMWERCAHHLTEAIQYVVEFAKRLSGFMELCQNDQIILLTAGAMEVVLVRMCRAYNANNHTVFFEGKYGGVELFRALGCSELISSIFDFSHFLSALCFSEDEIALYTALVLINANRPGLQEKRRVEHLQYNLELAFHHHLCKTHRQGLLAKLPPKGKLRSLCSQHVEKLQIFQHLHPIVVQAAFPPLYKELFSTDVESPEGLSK
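Luciferase reporter read in Schneider cells carrying Gal4-RORγ (mouse) and UAS-Photinus luciferase; cells given compound 1 h before 700 uM copper sulfate induction, then incubated 20 h at ambient temperature.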
VP16 counter: counter-screen for ROR gamma inhibitors: Gal4-VP16 reporter. Drosophila S2 Gal4-VP16 UAS-luciferase, luminescence, 20 h. Potency, µM (highest dose often 53.6 µM), inactives show top-dose activity, negative = inhibition, usual class: inhibitors. 310,000 tested, 3.5% active. AID 2546;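 note: Gal4-VP16 expression switched on by copper sulfate through the metallothionein promoter; % is set by controls: 0 for no effect and ±100 for the full control effect; nearly all actives have a fitted effect of over 50% in size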
Mito fusion act: blocks mitochondrial division or promotes mitochondrial fusion; Potency, µM (doses to about 46.1 µM), inactives show at the highest dose growth rescue (activation), most hits filed as activators; 320,000 tested, 0.23% active; S. cerevisiae fusion-defective mutant growth rescue, CellTiterGlo 48 h; AID 485298; note: % of control where 0% means no effect; nearly all actives have a fitted effect of over 45% in size
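Temperature-sensitive fusion-defective S. cerevisiae (e.g. fzo1-1, mgm1-5) were grown with compound in YPEG medium (3% ethanol, 3% glycerol) for 48 hours at 37C. Growth rescue was measured as viability by CellTiterGlo luminescence after 10 minutes at ambient.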
uPA generation: blocks generation of uPA at the cell surface; AID 540303; cell surface uPA generation assay, qHTS; 330,000 tested, 0.31% active; Potency, µM (highest dose often 38.3 µM), inactives show top-dose activity change, negative = inhibition, most hits filed as inhibitors; active = well fitted inhibition curve with a large enough effect; inconclusive = small, poorly fitted or top-dose-only effect; inactive = no such curve, though single readings can be large or run the other way; tested in mouse RAW 264.7 cells; note: % is set by controls: 0 for no effect and ±100 for the full control effect; nearly all actives have a fitted effect of over 55% in size
a7 integrin act: activators of alpha7 integrin expression for muscular dystrophy; alpha7betagal myoblasts, beta-gal FDG fluorescence, 48 h; Potency, µM (top dose mostly 38.3 µM), without a hit: at the highest dose activation, hits mostly activators; 350,000 tested, 0.064% active;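 note: 100% = response of the positive control SU9516; nearly all actives have a fitted effect of over 60% in size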
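Alpha7betagal+/- myoblasts (passage 13) were plated 16-24 hr, then exposed to compounds (1:260 dilution of DMSO stock) for 48 hours at 37C. After MPER lysis, β-galactosidase reporter activity was read as FDG fluorescence (ex 480/em 540) after 30 minutes.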
Chronic BCR inh: inhibitors of chronic active B-cell receptor signaling. ABC-DLBCL IkBa-CBG/CBR reporter, luminescence ratio, 4 h. Potency, µM (top dose mostly 46.1 µM), for inactives: top-dose activity change, negative = inhibition, most hits filed as inhibitors. 340,000 tested, 0.05% active. AID 493014; active = well fitted inhibition curve with a large enough effect in the signal ratio, with a control signal flat, not every such curve was filed as active; inconclusive = small, poorly fitted or top-dose-only effect, or effect the other way, or a change in a side signal; the % refers to the signal ratio;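 note: plate controls were basal doxycycline-induced cells for no effect and cells given 10 µM MG132 for full effect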
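Cell line TMD8 (human ABC DLBCL), stably expressing tet-inducible CBG68-IkBa fusion and CBR; IMDM/0.5% FBS; cpd up to 46 uM; dox induction, 4 h, 37C/5% CO2; dual luminescence; green/red ratio; MG132 control.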
The depositor's hits bear a star; ? = inconclusive; . = no result shown; [ ] = dose if it differs, or a comment. In the library only some 5.5% were active in any assay of this set; here they are far more common. Unless noted, calls come from the whole dose curve; as a rule, active = well fitted curve in the direction sought with a large enough effect; inconclusive = small, poorly fitted or top-dose-only effect, or another doubt; inactive = no such curve, though single readings can be large; an effect the other way counts as inactive or inconclusive. Potency is the fitted concentration of half-maximal effect.

SMILES | RORg inh | VP16 counter | Mito fusion act | uPA generation | a7 integrin act | Chronic BCR inh
COc1cc2c3nnc(-c4ccccc4)c-3cn(Cc3ccccc3F)c2cc1OC | 8.91µM* | ? | -1.7% | 3.2% | -30.5% | ?
Fc1ccc(Cn2cc(C(=S)N3CCOCC3)c3ccccc32)cc1 | 8.91µM* | ? | 1.0% | 4.4% | ? | 0.4%
CS(=O)(=O)c1ccc(S(=O)CC(=O)OCc2ccccc2)c([N+](=O)[O-])c1 (stereo unspecified) | 4.47µM* | 4.47µM* | 6.0% | -10.9% | -71.1% | ?
Cc1ccccc1OCC(=O)NC(=S)Nc1ccccc1N1CCN(S(C)(=O)=O)CC1 | 10µM* | ? | -5.7% | -2.0% | -5.5% | -2.8%
CCOc1ccc(-n2ccnc2SCC(=O)N2CCCc3ccccc32)cc1 | 7.08µM* | ? | 5.6% | 0.4% | 9.8% | -1.1%
Cc1ccc(CNC(=O)CSc2nc3ccccc3[nH]2)cc1 | . | . | -1.9% | -0.5% | -14.8% | -1.1%
S=c1[nH]nc(-c2cc(-c3ccsc3)n[nH]2)n1-c1cccc2ccccc12 | ? | -0.7% | 3.0% | 2.6% | -13.9% | -16.1%
O=C1C2C3c4ccccc4C(c4ccccc43)[C@@H]2c2nc3ccccc3n21 (stereo partly specified) | 11.2µM* | -9.1% | -2.4% | -3.1% | 9.8% | 3.8%
CC(C)CCn1c(=O)c2ccccc2n2c(=S)[nH]nc12 | 3.98µM* | 12.6µM* | ? | -2.8% | -4.5% | 6.8%
CS(=O)(=O)c1ccc(Cl)c(NC(=O)C2CCCCN2S(=O)(=O)c2ccccc2)c1 (stereo unspecified) | . | . | 5.8% | 3.9% | 20.4% | 2.1%
CC1=C(C(=O)OCC(C)C)C(c2cccs2)NC(=S)N1 (stereo unspecified) | 11.2µM* | 2.51µM* | 13.3% | -2.9% | 23.7% | 2.5%
O=C1c2ccccc2C(=O)C1c1ccnc2ccccc12 | ? | ? | 4.2% | -9.3% | 7.9% | 1.6%
COc1ccc(S(=O)(=O)N2CCC(C(=O)NC3CC3)CC2)cc1OC | -4.4% | 0.6% | -1.3% | -3.1% | 21.1% | 0.5%
C(=Nc1ccc(Nc2ccccc2)cc1)c1ccc2ccccc2c1 | ? | 12.6µM* | 6.3% | -15.1% | -23.3% | 7.2%
O=C(c1ccc(OCCCc2cnc[nH]2)cc1)C1CC1 | 10.7% | -2.2% | -6.3% | . | . | .
Cc1cc(Oc2ccc(Cl)cc2)nc(-c2ccccn2)n1 | 0.631µM* | 5.62µM* | -1.9% | -2.1% | -39.2% | 8.8%
Cc1ccccc1OCC(=O)Nc1cccc(C(=O)O)c1 | 2.51µM* | 6.31µM* | 1.2% | -5.6% | -4.1% | ?
CCCCOC(=O)c1ccc(N)cc1 | ? | ? | 11.2µM* | 25.8% | . | ?
Cc1cc(C)cc(NC(=S)NCc2ccc3c(c2)OCO3)c1 | . | . | . | -3.1% | -5.2% | .
Cc1ccc(Cc2cc(-c3ccc(C)cc3)n[nH]c2=O)cc1 | 2.4% | 17.7% | ? | -0.2% | -49.4% | -18.2%
CC(C)(C)c1cc(O)c(C(C)(C)C)cc1O | -32.2% | -18.0% | . | . | . | .
CCc1nnc(NC(=O)C2CCCN2C(=O)Nc2ccc(C)cc2)s1 (stereo unspecified) | -8.6% | 4.9% | -3.3% | -0.1% | 30.6% | 11.3%
O=C(N/N=C/c1c(Cl)cccc1Cl)c1ccc(F)cc1 | 11.2µM* | -0.6% | -2.0% | . | -17.1% | ?
CCC(C)Sc1nnc(CNC(=O)C23CC4CC(CC(C4)C2)C3)n1C1CCCCC1 (stereo unspecified) | 11.2µM* | ? | 2.0% | 11.1% | 9.5% | 17.9%
C[C@]12CCC(=O)C=C1CCC1C3CC[C@](O)(C(=O)CO)[C@@]3(C)CC3OC312 (stereo partly specified) | -18.6% | -7.6% | . | . | . | .
SMILES | RORg inh | VP16 counter | Mito fusion act | uPA generation | a7 integrin act | Chronic BCR inh
Cc1ccc(-c2cc(NC(=O)c3ccccc3)on2)cc1 | -20.1% | 7.3% | -9.0% | 0.1% | -18.1% | -8.2%
CCOC(=O)N1CCC(NC(=O)CS(=O)Cc2nc(-c3ccc(Cl)cc3)oc2C)CC1 (stereo unspecified) | 22.0% | 6.7% | 3.8% | 14.6% | ? | 4.3%
CC1(C)CC2CC(C)(CN2C(=S)Nc2ccccc2F)C1 (stereo unspecified) | 3.98µM* | 1.7% | 0.1% | -1.7% | -13.5% | 2.0%
CCOc1ccc(CCN2C(=S)N([C@@H](CC(C)C)CN3CCCC3CN3C(=S)NC[C@@H]3Cc3ccc(O)cc3)C[C@@H]2CC(C)C)cc1 (stereo partly specified) | . | . | . | ? | -25.2% | .
Cc1cc2nc(-c3ccc(Cl)cc3)cc(C(F)(F)F)n2n1 | . | . | . | . | . | 10.3%
Nc1cc(Cl)nc(N/N=C/c2c(O)ccc3ccccc23)n1 | 0.631µM* | 11.2µM* | 4.5% | -6.0% | 18.9% | 4.6%
CS(=O)(=O)Nc1cccc(-c2cnc3ccccc3n2)c1 | 2.5% | 0.5% | -15.5% | -6.2% | 2.8% | ?
Cc1ccc(F)cc1NC(=S)NCCc1ccccc1 | ? | -92.0% | -0.2% | -5.7% | 15.4% | 3.6%
COc1cc(/C=N/Nc2nc(Nc3ccccc3)nc(-n3nc(C)cc3C)n2)cc(OC)c1OC | 5.01µM* | 6.31µM* | 1.6% | -12.6% | -50.3% | ?
COc1cc(CNn2c(C)n[nH]c2=S)cc(Cl)c1OCc1ccc(F)cc1 | ? | ? | 16.9% | -6.6% | -2.9% | ?
CCOC(=O)C1=C(C)C(c2cccc(Oc3ccccc3)c2)NC(=S)N1 (stereo unspecified) | 7.08µM* | 17.8µM* | ? | 6.3% | 30.2% | ?
CC12CCC=CC1C(c1ccc(F)c(Br)c1)N(Cc1ccccc1)C2=O (stereo unspecified) | 15.0% | 27.8% | . | . | . | .
CCOc1ccc(C(=O)NC(=S)Nc2cccc(NC(=O)c3ccco3)c2)cc1[N+](=O)[O-] | 6.31µM* | 7.08µM* | -0.1% | -3.7% | -22.7% | -10.1%
O=C(CSC1=NNC(c2ccccn2)S1)Nc1ccc(C(F)(F)F)cc1 (stereo unspecified) | 3.16µM* | 5.01µM* | 0.5% | 5.1% | -51.4% | -16.5%
COc1cccc(Cn2c(=O)c(C)nc3cnc(N4CCNCC4)nc32)c1 | -34.5% | -8.8% | . | . | . | .
Cc1ccc(/C=N/Nc2nnc(Cc3ccccc3)c(=O)[nH]2)o1 | ? | -3.0% | -5.8% | 1.9% | 9.6% | 13.0%
Cc1ccc(S(=O)(=O)CCC(=O)NCc2ccc(Cl)cc2)cc1 | -5.0% | -0.6% | -3.5% | 0.9% | 12.7% | 2.4%
COc1ccc2[nH]c(-c3ccc(F)cc3F)cc(=O)c2c1 | -21.8% | 3.9% | . | . | . | .
COc1ccc([C@H]2C[C@H](n3cc(C4CC4)nn3)[C@@H](O)CN2C(=O)C2CCCCC2)cc1 | . | . | . | . | 13.3% | .
Cc1cccc(/C(N)=N/OC(=O)c2ccncc2)c1 | 7.08µM* | ? | 0.9% | 0.7% | 18.6% | ?
